# Measured values from PubChem BioAssay (Tox21).
# Records with an inconclusive call do not appear. A call without a number means that no potency is given here. The source made the active and inactive calls. The call rests on the fitted dose curve.
# Experiment: qHTS assay for small molecule agonists of the p53 signaling pathway - cell viability (AID 651633);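 further: p53RE-bla HCT reporter cells with a stable beta-lactamase p53 reporter; nearly all actives have a fitted effect of over 30% in size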
# Conditions: p53RE-bla HCT-116 viability, ATP luminescence, 16 h; series mostly up to 83.3 µM
# Excerpt: National Center for Advancing Translational Sciences [NCATS]
# NIH Chemical Genomics Center [NCGC]
# U.S. Environmental Protection Agency [EPA]
# National Institutes of Environmental Health Sciences [NIEHS]
# National Toxicology Program [NTP]
# U.S. Food and Drug Administration [FDA]
# p53, a tumor suppressor protein, is activated following cellular insult, including DNA damage and other cellular stresses. The activation of p53 regulates cell fate by inducing DNA repair, cell cycle arrest, apoptosis, or cellular senescence. The activation of p53, therefore, is a good indicator of DNA damage and other cellular stresses. […] The activation of the reporter gene under culture conditions can be detected by fluorescence intensity. This cell line was used to screen the Tox21 compound library in a 1536-well plate format and to identify agonists that activate the p53 signaling pathway.
# Tox21 Assay Protocol Summary:
# The p53RE-bla cells were dispensed at 4,000 cells/5 ul/well in 1536-well black wall/clear bottom plates using a Multidrop dispenser. After the assay plates were incubated at a 37 C/5% CO2 incubator for 5 hours, 23 nL of compounds dissolved in DMSO, positive controls or DMSO only was transferred to the assay plate by a pin tool. The plates were incubated at 37 C for 16 hours. After 1 uL of LiveBLAzerTM B/G FRET substrate was added using a Flying Reagent Dispenser, the plates were incubated at room temperature for 2 hours, and fluorescence intensity was measured by an Envision plate reader.
# For cell viability readout that measures cytotoxicity, 4 ul/well of CellTiter-Glo reagent was added into the assay plates using a Flying Reagent Dispenser. After 30 min incubation at room temperature, the luminescence intensity in the plates was measured using a ViewLux plate reader.
row,Structure (SMILES),Potency
1,CCCCCCOC(=O)CCC,inactive
2,Nc1ccc(C(=O)Nc2ccccc2N)cc1,inactive
3,CN(C)CC/C=C1\c2ccccc2COc2ccccc21,inactive
4,O=C(O)Cn1c(C(=O)Nc2nc(-c3ccccc3Cl)cs2)cc2ccccc21,inactive
5,CCCCCCCCCCCCC(=O)O,inactive
6,COCCOCCOCCOCCOC,inactive
7,O=S1(=O)c2cccc3cccc(c23)N1CCCN1CCN(c2ccc(F)cc2)CC1,inactive
8,CC(=O)/C(C)=C/C1C(C)=CCCC1(C)C (stereo not given),inactive
9,Cn1c(N)nc2nc[nH]c2c1=O,inactive
10,CCCCCCc1ccc(N)cc1,inactive
11,CCN(CC)CCOC(=O)C1(c2ccccc2)CCCC1,inactive
12,COc1ccc(C(C)=O)cc1,inactive
13,Cc1c(Cn2ccnc2)c2ccccc2n1CCC(=O)O,inactive
14,S=C(S)NCCNC(=S)S,inactive
15,ClC(Cl)(Cl)c1ccc(C(Cl)(Cl)Cl)cc1,inactive
16,CCC(=O)OC(C)(C)C1CC=C(C)CC1 (stereo not given),inactive
17,COc1ccc2[nH]c(S(=O)Cc3ncc(C)c(OC)c3C)nc2n1 (stereo not given),inactive
18,CN(C)CCCOc1nn(Cc2ccccc2)c2ccccc12,inactive
19,c1ccc(OCc2ccc(CCCN3CCOCC3)cc2)cc1,inactive
20,Cc1ccccc1N=Nc1ccc(N=Nc2c(O)ccc3ccccc23)c(C)c1,inactive

row,Structure (SMILES),Potency
1,O=C(O)Cc1sc(-c2ccccc2)nc1-c1ccc(Cl)cc1,inactive
2,CCCc1ccccc1,inactive
3,Oc1ccc(O)c2c(O)cccc12,inactive
4,Nc1nc(CC(=O)O)cs1,inactive
5,CC1(C)[C@H]2CC[C@]1(C)[C@H](O)C2,inactive
6,CCCCCCCCCC(=O)OCC,inactive
7,COc1cc(C(C)(C)C)c(O)c(C(C)(C)C)c1,inactive
8,Cn1c(=O)c2c(ncn2CC(O)CO)n(C)c1=O (stereo not given),inactive
9,CC(C)(C)c1ccc(S)cc1,inactive
10,CCCC[C@H]1CN(CC2CCOCC2)C(=O)OC12CCN(C1(C)CCN(C(=O)c3c(C)ncnc3C)CC1)CC2,inactive
11,CC(=O)CC(=O)c1ccccc1,inactive
12,CCN(CC)C(C)CN1c2ccccc2Sc2ccccc21 (stereo not given),inactive
13,CCN(CC)C(C)=O,inactive
14,CCCCC(CC)COCCCN (stereo not given),inactive
15,Cc1cccc(C(C)(C)C)c1O,inactive
16,CCN(CC)CCOc1ccc2c(c1)C(=O)c1cc(OCCN(CC)CC)ccc1-2,inactive
17,N[C@H]1C(O)O[C@H](CO)[C@H](O)[C@@H]1O (stereo not given in full),inactive
18,CC(C)(C)c1cc(CO)cc(C(C)(C)C)c1O,inactive
19,CC(=O)[C@@]1(O)CC[C@H]2[C@@H]3C[C@H](C)C4=CC(=O)CC[C@]4(C)[C@H]3CC[C@@]21C,inactive
20,CCN(CCO)CCCC(C)Nc1ccnc2cc(Cl)ccc12 (stereo not given),inactive
